Residue numbers refer to the chain shown, from its start.
Legend:
Experiment in all cases: yeast three-hybrid, YBZ-1, SC-Leu-His + 0.5 mM 3-AT, 4 days
Conditions in all cases: tags: N-Gal4 AD-HA kept; label: inside an RPR1-promoter hybrid RNA with tandem MS2 sites; ssRNA
PUM1 PUF domain R3-LYG = PUM1 PUF domain R3-LYG (Homo sapiens, UniProt Q14671 828-1176, C935L;R936Y;Q939G)
Procedure, shortened: (§1)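 Pumilio-1 PUF domain libraries, randomized at the three base-contacting residues of each repeat, were co-expressed with matching RNA elements from a centromeric plasmid in strain YBZ-1, which carries a LexA–MS2 coat fusion and a HIS3 reporter. Transformants grew for four days on SC-Leu (input) or on SC-Leu-His + 0.5 mM 3-AT (selection), and the repeat regions were PCR-amplified and Illumina-sequenced. The interaction score is the log change in variant frequency from input to selection. That logarithm is base 2, with a pseudocount of 1 where a variant was absent.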

PUM1 PUF domain R3-RSC = PUM1 PUF domain R3-RSC (Homo sapiens, UniProt Q14671 828-1176, C935R;R936S;Q939C)
Procedure, shortened: as §1

PUM1 PUF domain R3-MSN = PUM1 PUF domain R3-MSN (Homo sapiens, UniProt Q14671 828-1176, C935M;R936S;Q939N)
Procedure, shortened: as §1

PUM1 PUF domain R8-LRR = PUM1 PUF domain R8-LRR (Homo sapiens, UniProt Q14671 828-1176, N1122L;Y1123R;Q1126R)
Procedure, shortened: as §1

PUM1 PUF domain R8-RPR = PUM1 PUF domain R8-RPR (Homo sapiens, UniProt Q14671 828-1176, N1122R;Y1123P;Q1126R)
Procedure, shortened: as §1

PUM1 PUF domain R8-GYK = PUM1 PUF domain R8-GYK (Homo sapiens, UniProt Q14671 828-1176, N1122G;Q1126K)
Procedure, shortened: as §1

PUM1 PUF domain R4-MPG = PUM1 PUF domain R4-MPG (Homo sapiens, UniProt Q14671 828-1176, N971M;H972P;Q975G)
Procedure, shortened: as §1

PUM1 PUF domain R4-VWK = PUM1 PUF domain R4-VWK (Homo sapiens, UniProt Q14671 828-1176, N971V;H972W;Q975K)
Procedure, shortened: as §1

PUM1 PUF domain R1-TSR = PUM1 PUF domain R1-TSR (Homo sapiens, UniProt Q14671 828-1176, S863T;R864S;Q867R)
Procedure, shortened: as §1

PUM1 PUF domain R1-QLD = PUM1 PUF domain R1-QLD (Homo sapiens, UniProt Q14671 828-1176, S863Q;R864L;Q867D)
Procedure, shortened: as §1

PUM1 PUF domain R1-RTE = PUM1 PUF domain R1-RTE (Homo sapiens, UniProt Q14671 828-1176, S863R;R864T;Q867E)
Procedure, shortened: as §1

PUM1 PUF domain R5-WWA = PUM1 PUF domain R5-WWA (Homo sapiens, UniProt Q14671 828-1176, C1007W;R1008W;Q1011A)
Procedure, shortened: as §1

PUM1 PUF domain R6-SWH = molecular target: T1, PUM1 PUF domain R6-SWH (Homo sapiens, UniProt Q14671 828-1176, N1043S;Y1044W;Q1047H)
T1 sequence: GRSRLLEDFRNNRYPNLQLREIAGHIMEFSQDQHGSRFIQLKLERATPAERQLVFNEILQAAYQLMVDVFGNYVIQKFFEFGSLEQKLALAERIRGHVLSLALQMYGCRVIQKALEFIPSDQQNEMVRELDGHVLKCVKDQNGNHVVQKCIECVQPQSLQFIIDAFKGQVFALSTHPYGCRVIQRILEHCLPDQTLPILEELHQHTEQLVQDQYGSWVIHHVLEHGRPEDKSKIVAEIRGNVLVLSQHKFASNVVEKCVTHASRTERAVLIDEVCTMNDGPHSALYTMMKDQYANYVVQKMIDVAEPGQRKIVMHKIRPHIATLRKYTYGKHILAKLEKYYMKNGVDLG
Procedure, shortened: as §1

PUM1 PUF domain R5-RSI = PUM1 PUF domain R5-RSI (Homo sapiens, UniProt Q14671 828-1176, C1007R;R1008S;Q1011I)
Procedure, shortened: as §1

PUM1 PUF domain R2-GWD = PUM1 PUF domain R2-GWD (Homo sapiens, UniProt Q14671 828-1176, N899G;Y900W;Q903D)
Procedure, shortened: as §1

PUM1 PUF domain R2-LWM = PUM1 PUF domain R2-LWM (Homo sapiens, UniProt Q14671 828-1176, N899L;Y900W;Q903M)
Procedure, shortened: as §1

PUM1 PUF domain R6-WYG = molecular target: T2, PUM1 PUF domain R6-WYG (Homo sapiens, UniProt Q14671 828-1176, N1043W;Q1047G)
T2 sequence: T1 sequence with S216W, W217Y, H220G
Procedure, shortened: as §1

PUM1 PUF domain R8-KHS = PUM1 PUF domain R8-KHS (Homo sapiens, UniProt Q14671 828-1176, N1122K;Y1123H;Q1126S)
Procedure, shortened: as §1

PUM1 PUF domain R6-HFW = molecular target: T3, PUM1 PUF domain R6-HFW (Homo sapiens, UniProt Q14671 828-1176, N1043H;Y1044F;Q1047W)
T3 sequence: T1 sequence with S216H, W217F, H220W
Procedure, shortened: as §1

PUM1 PUF domain R6-RHG = molecular target: T4, PUM1 PUF domain R6-RHG (Homo sapiens, UniProt Q14671 828-1176, N1043R;Y1044H;Q1047G)
T4 sequence: T1 sequence with S216R, W217H, H220G
Procedure, shortened: as §1

GGCUAGAACUAGUGGAUCCCCCGGCGCCCGGCGGCUCGAGCCCGGGUAAGUGUAAUUAGUCUGCAUGCCGCCGGGCGCCAUGCCUGCAGGUCGACUCUAGAAAACAUG
binding signal (PUM1 PUF domain R3-LYG): 4.62 log2 enrichment (interaction score) | binding signal (PUM1 PUF domain R3-RSC): 3.04 log2 enrichment (interaction score)

GGCUAGAACUAGUGGAUCCCCCGGCGCCCGGCGGCUCGAGCCCGGGUAAGUGUAAGUAGUCUGCAUGCCGCCGGGCGCCAUGCCUGCAGGUCGACUCUAGAAAACAUG
binding signal (PUM1 PUF domain R3-LYG): 6.19 log2 enrichment (interaction score) | binding signal (PUM1 PUF domain R3-MSN): 2.68 log2 enrichment (interaction score)

GGCUAGAACUAGUGGAUCCCCCGGCGCCCGGCGGCUCGAGCCCGGGUAAGCGUAAAUAGUCUGCAUGCCGCCGGGCGCCAUGCCUGCAGGUCGACUCUAGAAAACAUG
binding signal (PUM1 PUF domain R8-LRR): 3.25 log2 enrichment (interaction score) | binding signal (PUM1 PUF domain R8-RPR): 2.38 log2 enrichment (interaction score) | binding signal (PUM1 PUF domain R8-GYK): 4.76 log2 enrichment (interaction score)

GGCUAGAACUAGUGGAUCCCCCGGCGCCCGGCGGCUCGAGCCCGGGUAAGUGUACAUAGUCUGCAUGCCGCCGGGCGCCAUGCCUGCAGGUCGACUCUAGAAAACAUG
binding signal (PUM1 PUF domain R4-MPG): 2.9 log2 enrichment (interaction score) | binding signal (PUM1 PUF domain R4-VWK): 5.63 log2 enrichment (interaction score)

GGCUAGAACUAGUGGAUCCCCCGGCGCCCGGCGGCUCGAGCCCGGGUAAGUGUAAAUUGUCUGCAUGCCGCCGGGCGCCAUGCCUGCAGGUCGACUCUAGAAAACAUG
binding signal (PUM1 PUF domain R1-TSR): 0.81 log2 enrichment (interaction score) | binding signal (PUM1 PUF domain R1-QLD): 4.86 log2 enrichment (interaction score) | binding signal (PUM1 PUF domain R1-RTE): 2.65 log2 enrichment (interaction score)

GGCUAGAACUAGUGGAUCCCCCGGCGCCCGGCGGCUCGAGCCCGGGUAAGUGUGAAUAGUCUGCAUGCCGCCGGGCGCCAUGCCUGCAGGUCGACUCUAGAAAACAUG
binding signal (PUM1 PUF domain R5-WWA): 2.58 log2 enrichment (interaction score)

GGCUAGAACUAGUGGAUCCCCCGGCGCCCGGCGGCUCGAGCCCGGGUAAGUGAAAAUAGUCUGCAUGCCGCCGGGCGCCAUGCCUGCAGGUCGACUCUAGAAAACAUG
binding signal (PUM1 PUF domain R6-SWH): 2.64 log2 enrichment (interaction score)

GGCUAGAACUAGUGGAUCCCCCGGCGCCCGGCGGCUCGAGCCCGGGUAAGUGUUAAUAGUCUGCAUGCCGCCGGGCGCCAUGCCUGCAGGUCGACUCUAGAAAACAUG
binding signal (PUM1 PUF domain R5-RSI): 3 log2 enrichment (interaction score)

GGCUAGAACUAGUGGAUCCCCCGGCGCCCGGCGGCUCGAGCCCGGGUAAGUGUAUAUAGUCUGCAUGCCGCCGGGCGCCAUGCCUGCAGGUCGACUCUAGAAAACAUG
binding signal (PUM1 PUF domain R4-MPG): 2.39 log2 enrichment (interaction score)

GGCUAGAACUAGUGGAUCCCCCGGCGCCCGGCGGCUCGAGCCCGGGUAAGUGUAAAAAGUCUGCAUGCCGCCGGGCGCCAUGCCUGCAGGUCGACUCUAGAAAACAUG
binding signal (PUM1 PUF domain R2-GWD): 3.74 log2 enrichment (interaction score) | binding signal (PUM1 PUF domain R2-LWM): 7 log2 enrichment (interaction score)

GGCUAGAACUAGUGGAUCCCCCGGCGCCCGGCGGCUCGAGCCCGGGUAAGUGUAAAUGGUCUGCAUGCCGCCGGGCGCCAUGCCUGCAGGUCGACUCUAGAAAACAUG
binding signal (PUM1 PUF domain R1-RTE): 0.93 log2 enrichment (interaction score)

GGCUAGAACUAGUGGAUCCCCCGGCGCCCGGCGGCUCGAGCCCGGGUAAGUGUCAAUAGUCUGCAUGCCGCCGGGCGCCAUGCCUGCAGGUCGACUCUAGAAAACAUG
binding signal (PUM1 PUF domain R5-RSI): 2.24 log2 enrichment (interaction score)

GGCUAGAACUAGUGGAUCCCCCGGCGCCCGGCGGCUCGAGCCCGGGUAAGUGUAAAUCGUCUGCAUGCCGCCGGGCGCCAUGCCUGCAGGUCGACUCUAGAAAACAUG
binding signal (PUM1 PUF domain R1-TSR): 2.68 log2 enrichment (interaction score)

GGCUAGAACUAGUGGAUCCCCCGGCGCCCGGCGGCUCGAGCCCGGGUAAGUGUAAAUAGUCUGCAUGCCGCCGGGCGCCAUGCCUGCAGGUCGACUCUAGAAAACAUG
binding signal (PUM1 PUF domain R6-WYG): 3.19 log2 enrichment (interaction score) | binding signal (PUM1 PUF domain R2-GWD): 1.77 log2 enrichment (interaction score) | binding signal (PUM1 PUF domain R3-LYG): 2.65 log2 enrichment (interaction score) | binding signal (PUM1 PUF domain R8-KHS): 4.58 log2 enrichment (interaction score) | binding signal (PUM1 PUF domain R6-HFW): 3.2 log2 enrichment (interaction score) | binding signal (PUM1 PUF domain R8-LRR): 2.35 log2 enrichment (interaction score) | binding signal (PUM1 PUF domain R6-RHG): 2.33 log2 enrichment (interaction score)

GGCUAGAACUAGUGGAUCCCCCGGCGCCCGGCGGCUCGAGCCCGGGUAAGUGUAAAGAGUCUGCAUGCCGCCGGGCGCCAUGCCUGCAGGUCGACUCUAGAAAACAUG
binding signal (PUM1 PUF domain R2-GWD): 10.1 log2 enrichment (interaction score)

— paper PMC8384837, “Expanding the binding specificity for RNA recognition by a PUF domain”
